# In PubChem BioAssay AID624416 (The Scripps Research Institute Molecular Screening Center, 2012):
# About 1,500 (0.42%) of roughly 360,000 compounds were called active. The full list was thinned out, with actives kept by preference. Values without a mark were called inactive. Cut-off read from the data, not from the text of the source: active = inhibition above about 8.5%; inactive = the rest.
# System: HIV-1 gp120 / PG9 antibody interaction
# Assay: small molecules engaging PG9 antibody – biochemical, TR-FRET, primary screen (AID 624416)
# Conditions: TR-FRET gp120-PG9 antibody binding; at 6.7 µM; stronger effect = higher value
row,SMILES,inhibition
1,CCCCCCNC(=O)CSc1nccn1Cc1ccccc1,0.53%
2,COC(=O)N1Cc2ccnnc2CC1c1ccccc1Br (stereo not drawn),-0.32%
3,COc1ccc(SSc2ccc(OC)cc2C(=O)O)c(C(=O)O)c1,-0.62%
4,Cc1cccc(Nc2nc3c(S(=O)(=O)c4ccccc4)nnn3c3ccccc23)c1C,16.5% (active)
5,Cc1[nH]c2ccccc2c1SCC(=O)Nc1nccs1,-0.77%
6,COc1cccc(-n2c(SCC(=O)NC3CCCCC3)nc3n[nH]c(C)c3c2=N)c1,0.99%
7,Cc1cc(Nc2cccc(C)c2C)n2ncnc2n1,0.14%
8,C=CCOc1cccc(C2C(C(=O)c3ccc(C)o3)=C(O)C(=O)N2c2nnc(C)s2)c1 (stereo not drawn),2.85%
9,O=C(NCc1cccnc1)c1cccnc1Sc1ccc(Cl)cc1,0.54%
10,CCc1cccc(NC(=O)C2CCCN(S(=O)(=O)c3ccc4[nH]c(=O)ccc4c3)C2)c1 (stereo not drawn),0.8%
11,CCCCNC(=O)c1c[nH]c2ccc(S(=O)(=O)Nc3ccc(OCC)cc3)cc2c1=O,2.91%
12,Cc1ccc(C)c(CN2CCC(CNC(=O)C3CCCN(c4ncnc5c4nc4n5CCCCC4)C3)CC2)c1 (stereo not drawn),-0.22%
13,COC(=O)c1c(-c2ccc(OC)cc2)c2c(c3c4ccccc4n(S(=O)(=O)c4ccc(C)cc4)c13)C(=O)N(C)C2,0.17%
14,COCCNc1nc(Nc2ccccc2Cl)c2sc(-c3ccccc3)cc2n1,1.58%
15,CCOC(=O)c1ccc(NC(=O)Cn2cnc3cc(C)c(C)cc32)cc1,-1.34%
16,Cc1nn(C)cc1C(=O)Nc1ccccc1Br,-1.45%
17,COCc1cc(C)nc(SCC(=O)Nc2cccc(C)c2)c1C#N,-0.32%
18,S=c1[nH]c2ccccc2c2ccccc12,41.9% (active)
19,COc1ccc(-c2c(C)nn3c(N4CCC(C(=O)N5CCCCC5)CC4)cc(C)nc23)cc1OC,30.3% (active)
20,O=C(COc1ccc2c3c(c(=O)oc2c1)CCCC3)NCC(O)c1ccccc1 (stereo not drawn),0.6%
21,COC(=O)[C@]12C[C@H](CC(=O)N3CCN(C(=O)C4CC4)CC3)C(=O)N(Cc3ccc4c(c3)OCO4)C1=C[C@H](C(C)(C)C)O[C@@H]2C,-1.36%
22,O=C1COc2ccc(C(=O)COC(=O)c3cccnc3Cl)cc2N1,-1.31%
23,COc1cc(NC(=O)c2ccc(-c3csc(C)n3)cc2)c(OC)cc1Cl,-0.71%
24,CC(=O)c1sc2nc(SCC(=O)N3CCCCC3)[nH]c(=O)c2c1C,21.1% (active)
25,Cc1nc(N2CCN(c3ccccn3)CC2)c2c(C)c(C(=O)Nc3ccc(F)c(Cl)c3)sc2n1,-0.31%
26,CC(C)N(c1ccccc1)c1ncnc(NCCC(=O)O)c1[N+](=O)[O-],-1.67%
27,O=C1C(=O)N(CCCN2CCOCC2)C(c2ccc([N+](=O)[O-])cc2)/C1=C(\O)c1ccc2c(c1)OCCO2 (stereo not drawn),-1.43%

row,SMILES,inhibition
1,O=C(N[C@H](Cc1ccccc1)C(=O)N1CCCN(Cc2cccs2)CC1)[C@H]1O[C@@H](n2ccc(=O)[nH]c2=O)[C@H](O)[C@@H]1O,-1.49%
2,COc1cccc(NS(=O)(=O)c2ccc3[nH]cc(C(=O)NCCCOC(C)C)c(=O)c3c2)c1,10.3% (active)
3,Cc1ccc(C(=O)NCC(=O)OCc2nnc(-c3ccccc3)o2)cc1,1.54%
4,COc1cccc(CNC(=O)c2cccnc2Sc2ccc(Cl)cc2)c1,14.9% (active)
5,Cc1cc(OC(=O)NCCc2ccc(F)cc2)ccc1F,0.4%
6,Cc1nnc(OCC(=O)NCCC2=CCCCC2)c2ccccc12,-0.11%
7,O=C(NCCOc1ccccc1)c1ccccc1F,-0.63%
8,O=C(NCc1ccc(Cl)cc1)c1cc(=O)nc2sc(-c3ccccc3)nn12,-2.19%
9,COc1ccccc1C(=O)N1O[C@]23C=C[C@]14C[C@@H](O)CC[C@]4(C)C2CC[C@]1(C)[C@@H]([C@H](C)/C=C/[C@H](C)C(C)C)CC[C@H]13 (stereo partly drawn),0.64%
10,O=C(CCC1CCCC1)N=C1SC2CS(=O)(=O)CC2N1Cc1ccccc1 (stereo not drawn),0.63%
11,S=c1ccc2ccccc2[nH]1,1.87%
12,O=C(COC(=O)c1ccccc1Cl)NC1CCCCCCC1,-1.4%
13,Cc1nc(-c2ccccc2)sc1-c1nnc(C2CC2)o1,-1.07%
14,Cc1cc(Br)ccc1NC(=O)c1cnc(N2CCN(c3ccccn3)CC2)c2ccccc12,-0.94%
15,CC(=O)c1sc(NC(=O)CCCOc2ccccc2C)nc1C,12% (active)
16,Cc1ccc(-n2ncc3c(=O)n(-c4ccc(C)c(C)c4)c(-c4ccco4)nc32)cc1,9.24% (active)
17,COc1cccc(-c2ccc(C#N)c(SCC(=O)NCCc3ccc(Cl)cc3)n2)c1,14.1% (active)
18,COc1ccc(CNS(=O)(=O)c2cc(Br)ccc2Br)cc1,0.06%
19,COc1cccc(-c2cc(CNC(=O)[C@@H](Cc3ccccc3)NC(=O)[C@H]3O[C@@H](n4cnc(C(N)=O)n4)[C@H](O)[C@@H]3O)no2)c1,-2.73%
20,CC1CCN(C(=O)c2ncn3c2C(=O)N[C@@H](C)C3)CC1,-0.93%
21,O=C(COC(=O)Cn1cnc2ccccc21)Nc1cccc2c1C(=O)c1ccccc1C2=O,-1.23%
22,CC(=O)Nc1ccc(Nc2nc3c(S(=O)(=O)c4ccc(C)c(C)c4)nnn3c3ccccc23)cc1,1.78%
23,COCCNC(=O)c1cc2c(Br)ccc(Br)c2nc1N,9.73% (active)
24,C#CCN([C@@H](C)C(=O)OCC)S(=O)(=O)c1ccc(Br)cc1F,-1.25%
25,Cc1ccc(F)c(NC(=O)CCOc2ccccc2C)c1,-0.27%
26,O=C(Nc1ccccc1F)c1ccccc1-c1ccccc1,-1.32%
